# Reference: PubChem BioAssay (Tox21)
# Inconclusive results are not listed. Entries that show only a call come without a potency. Activity calls are given as the source filed them. The call rests on the fitted dose curve; in most records, active means well fitted cell-killing curve with a large enough effect in the repeat runs; inconclusive means weak or mixed curves, or effect the other way; inactive means flat fitted curve, though single readings scatter.
# Assay: cAMP Responsive Elements (CRE) small molecule agonists, cell-based qHTS assay: qHTS cell viability counter screen (AID 2060914);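 further: viability read after 3 h of compound exposure; nearly all actives have a fitted effect of over 50% in size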
# Details: CRE-bla HEK293T viability, CellTiter-Glo luminescence, 5 h; series mostly up to 92.4 µM
# Source text: National Center for Advancing Translational Sciences [NCATS]
# Division of Preclinical Innovation [DPI]
# U.S. Environmental Protection Agency [EPA]
# National Institutes of Environmental Health Sciences [NIEHS]
# National Toxicology Program [NTP]
# U.S. Food and Drug Administration [FDA]
# CREB (cyclic-AMP Responsive Element Binding Protein) is a cellular transcription factor. It binds to certain DNA sequences called cAMP Responsive Elements (CRE) and regulates the transcription of the genes. […] This cell line can be used to find agonists/antagonists of the cyclic AMP signaling pathway. The activation of the report gene under culture conditions can be detected by fluorescence intensity. This cell line has been used to screen the Tox21 10K compound library to identify agonists that induce oxidative stress. The cytotoxicity of the Tox21 compound library against the CRE-bla cell line was tested in parallel by measuring the cell viability using CellTiter-Glo assay (Promega, Madison, WI) in the same wells.
# Tox21 Assay Protocol Summary:
# CRE-bla Hek 293T cells were suspended in assay medium (DMEM containing 10% dialyzed FBS, 0.1 mM NEAA, 1 mM sodium pyruvate and 25 mM HEPES) and dispensed at 2,000 cells/5 uL /well into 1536-well black wall/clear bottom plates using a Multidrop Combi (ThermoFisher Scientific, Waltham, MA) dispenser. After the assay plates were incubated at 37 C/5% CO2 for 18 hrs, 23 nL of compounds dissolved in DMSO, positive controls or DMSO only was transferred to the assay plate by a pintool workstation (Kalypsys, San Diego, CA). After the plates were incubated at 37 C/5% CO2 for 3 hrs, 1 uL of LiveBLAzer B/G FRET substrate (Invitrogen, Carlsbad, CA) was added to each well using Bioraptr Flying Reagent Dispenser (FRD, Aurora Discovery, San Diego, CA). The plates were incubated at room temperature for 2 h, then fluorescence intensities were measured using an Envision plate reader (PerkinElmer, Shelton, CT) at Excitation 405nm, Emission 460nm and 530nm. The % activity was determined from the ratio of 460nm/530nm. For cell viability readout that measures cytotoxicity, 4 uL /well of CellTiter-Glo reagent was added into the assay plates using Bioraptr FRD. After 30 min incubation at room temperature, the luminescence intensity in the assay plates was measured using a ViewLux (PerkinElmer, Shelton, CT) plate reader.
# Potency means the concentration at half of the fitted maximal effect.
row,Compound,Potency
1,Nc1ccc(-c2ccc(N)c(Cl)c2)cc1Cl,inactive
2,CC(=O)C1CCOC1=O (stereo not given),inactive
3,[Cd+2].[Cl-].[Cl-],inactive
4,BrCC1CO1 (stereo not given),inactive
5,c1cc2c(c(N3CCNCC3)c1)OCCO2,inactive
6,CCCCCCCCCCCCBr,inactive
7,Oc1ccc(C2(c3ccc(O)cc3)CCCCC2)cc1,inactive
8,O=C1c2ccccc2C(=O)N1SC(Cl)(Cl)Cl,inactive
9,BrCCc1ccccc1,inactive
10,ClC1=C(Cl)[C@]2(Cl)[C@H]3[C@H]([C@@H]4C=C[C@H]3C4)[C@@]1(Cl)C2(Cl)Cl,inactive
11,CCOc1nc(F)cc2nc(S(=O)(=O)Nc3c(Cl)cccc3Cl)nn12,inactive
12,CC(=O)[C@H]1CC[C@H]2[C@@H]3CC[C@H]4C[C@H](O)CC[C@]4(C)[C@H]3C(=O)C[C@]12C,inactive
13,O=[Se]=O,17.1 µM (active)
14,C[C@]12CCC(=O)C=C1CC[C@@H]1[C@@H]2CC[C@@]2(C)[C@H]1CC[C@]2(C)O,inactive
15,CC(C)N(C(=O)SCC(Cl)=C(Cl)Cl)C(C)C,inactive
16,C/C(=C\c1ccccc1)[N+](=O)[O-],inactive
17,CC(C)c1ccc(NC(=O)N(C)C)cc1,inactive
18,N#Cc1ccccn1,inactive
19,N#CC(C#N)=NNc1cccc(Cl)c1,inactive
20,C[C@]12CC[C@H]3[C@@H](CCC4=CC(=O)CC[C@@H]43)[C@@H]1CC[C@@H]2OC(=O)CCC1CCCCC1,inactive

row,Compound,Potency
1,CCCCCOC(=O)c1ccccc1C(=O)OCCCCC,inactive
2,CCC(C)c1cccc(C(C)CC)c1O (stereo not given),inactive
3,O=S(=O)(O)C(F)(F)C(F)(F)C(F)(F)C(F)(F)C(F)(F)C(F)(F)F,inactive
4,CCNc1nc(Cl)nc(NC(C)(C)C)n1,inactive
5,CC(C)O.CC(C)O.OCCN(CCO)CCO.OCCN(CCO)CCO.[Ti],inactive
6,CC(C)C1(C)N=C(c2nc3ccccc3cc2C(=O)O)NC1=O (stereo not given),inactive
7,COP(=S)(OC)SCn1nnc2ccccc2c1=O,inactive
8,CCOS(=O)(=O)OCC,inactive
9,CCCBr,inactive
10,C[N+]1(CCF)[C@@H]2CC[C@H]1CC(OC(=O)C(O)(c1ccccc1)c1ccccc1)C2 (stereo not given in full),inactive
11,CCOP(=S)(OCC)Oc1ccc([N+](=O)[O-])cc1,inactive
12,CNC(=O)Oc1cccc(N=CN(C)C)c1,inactive
13,[Cl][Sn]([Cl])([Cl])[Cl],inactive
14,ClC1(Cl)C2(Cl)C3(Cl)C4(Cl)C(Cl)(Cl)C5(Cl)C3(Cl)C1(Cl)C5(Cl)C24Cl (stereo not given),inactive
15,COC(=O)C1(O)c2ccccc2-c2ccccc21,inactive
16,CCC(=O)c1ccc(Cl)cc1,inactive
17,Clc1ccc(CSC(Cn2ccnc2)c2ccc(Cl)cc2Cl)cc1 (stereo not given),inactive
18,c1ccc2c(c1)oc1ccccc12,inactive
19,CCOS(C)(=O)=O,inactive
20,Cn1cc[n+](C)c1 (tested in a mixture with another compound),inactive
